Where “and” joins values, the source holds several entries; their conditions need not be identical. Identical values can stand only once. Results filed as inconclusive are left out. Calls of active or inactive are those of the source. Calls come from the whole dose curve; as a rule, active = well fitted curve in the direction sought with a large enough effect; inconclusive = small, poorly fitted or top-dose-only effect, or another doubt; inactive = no such curve, though single readings can be large; an effect the other way counts as inactive or inconclusive.
Assays:
[1] = system: Zika virus NS2B-NS3 protease (unlinked); test: Optimization of GU AMC qHTS for Zika virus inhibitors: Unlinked NS2B-NS3 protease assay (AID 1347151); note: nearly all actives have a fitted effect of over 80% in size; note: potency is the fitted concentration of half-maximal effect
Method in brief: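 Noncovalent NS2B hydrophilic domain–NS3 protease complex (25 nM final) in 10 mM Tris-HCl pH 8.0, 0.01% Tween 20; AMC substrate, room temperature 15 min (~20% conversion); fluorescence change normalized, 4-parameter Hill fit.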

[2] = system: Zika virus NS2B-NS3 protease; test: Primary screen GU AMC qHTS for Zika virus inhibitors (AID 1347154); note: nearly all actives have a fitted effect of over 70% in size; note: potency is the fitted concentration of half-maximal effect
Method in brief: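 Unlinked Zika NS2B hydrophilic domain–NS3 protease complex at 25 nM in 10 mM Tris-HCl pH 8.0, 0.01% Tween 20, with an AMC peptide substrate. Fluorescence change (340/450 nm) over 15 min at room temperature, normalized to controls, fitted to 4-parameter Hill.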

[3] = system: Zika virus NS2B-NS3 protease (unlinked complex); test: Primary screen GU Rhodamine qHTS for Zika virus inhibitors: Unlinked NS2B-NS3 protease assay (AID 1347159); note: nearly all actives have a fitted effect of over 60% in size; note: potency is the fitted concentration of half-maximal effect
Method in brief: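 Percent inhibition came from the 15-min rise in Rhodamine110 fluorescence (1.5 microM substrate, ~15% conversion), normalized to no-inhibitor and no-enzyme wells and Hill-fitted. Unlinked protease, 25 nM, pH 8.0 Tris buffer; compounds up to 114 microM, 15-min preincubation.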

[4] = system: Zika virus NS2B-NS3 protease (linked construct); test: Primary screen NINDS Rhodamine qHTS for Zika virus inhibitors (AID 1347160); note: nearly all actives have a fitted effect of over 55% in size; note: potency is the fitted concentration of half-maximal effect
Method in brief: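 Rhodamine110-peptide cleavage (1.5 µM substrate) by 25 nM linked NS2B-NS3 enzyme at pH 8.0 (Tris, Tween 20), after 15 min RT preincubation with compounds; 15-min fluorescence change normalized to controls and Hill-fitted.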

[5] = target: Lysine-specific demethylase 5B (Homo sapiens) (UniProt Q9UGL1); test: Optimization screen for KDM5B Histone Demethylases FDH coupled qHTS against the LOPAC library (AID 1347166)
Method in brief: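 KDM5BDeltaAP (200nM final) in 50mM HEPES pH 7.5, 0.01% Tween-20 was preincubated with compound for 10 min at room temperature. A substrate mix of 12.5uM H3K4Me3, 25uM a-ketoglutarate, ascorbate, Fe2+, NAD+ and formaldehyde dehydrogenase was then added. NADH fluorescence (340/450 nm) was read initially and after 30 min.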

Furin (Homo sapiens) = Furin (Homo sapiens) (UniProt P09958); test: Furin counterscreen qHTS for Zika virus inhibitors (AID 1347149); note: nearly all actives have a fitted effect of over 70% in size; note: potency is the fitted concentration of half-maximal effect
Method in brief: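 Counterscreen measures cleavage of 2 microM BOC-RVRR-AMC, below its ~15 microM Km, by 5 nM full-length human furin at pH 7.0 after a 15-min compound preincubation. Inhibition derives from the 15-min fluorescence increase at 37C.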

[6] = Vero cells viability qHTS for Zika virus inhibitors (AID 1347167)
Method in brief: (§1)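 qHTS titration; 24-48 h compound exposure, 37 degrees C/5% CO2; DMEM, 4% FBS; CellTiter Glo ATP luminescence.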

[7] = Tertiary RLuc qRT-PCR qHTS assay for Zika virus inhibitors (AID 1347169); note: nearly all actives have a fitted effect of over 55% in size; note: potency is the fitted concentration of half-maximal effect
Method in brief: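 Vero cells (1,000/well) infected with recombinant ZIKV-RLuc (Cambodian) at MOI 1-2 after compound addition, 48-72 hrs at 37 degrees C. Live-cell Renilla luciferase substrate added; luminescence read after 1-1.5 hrs.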

[8] = system: Zika virus NS2B-NS3 protease (linked construct); test: Confirmatory screen NINDS AMC qHTS for Zika virus inhibitors (AID 1347152); note: nearly all actives have a fitted effect of over 70% in size; note: potency is the fitted concentration of half-maximal effect
Method in brief: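 Linked NS2B-NS3 protease, 1 nM, in 10 mM Tris-HCl pH 8.0, 0.01% Tween 20; compounds preincubated 15 min at room temperature. Nle-KRR-AMC 10 microM (Km 18.3 µM); 15-min fluorescence change (340/450 nm) fitted to 4-parameter Hill.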

[9] = system: Zika virus NS2B-NS3 protease (unlinked complex); test: Confirmatory screen GU AMC qHTS for Zika virus inhibitors (AID 1347153); note: nearly all actives have a fitted effect of over 70% in size;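 for Potency: enzyme at 25 nM with substrate at 10 µM below its Km of 18.3 µM; potency is the fitted concentration of half-maximal effect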
Method in brief: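 Compounds were preincubated 15 min at room temperature with 25 nM noncovalent NS2B-NS3 protease at pH 8.0; AMC substrate added at 10 microM and 15-min fluorescence gain (340/450 nm) converted to percent inhibition, fitted 4-parameter.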

[10] = Confirmatory screen NINDS Rhodamine qHTS for Zika virus inhibitors (AID 1347161); note: nearly all actives have a fitted effect of over 60% in size; note: potency is the fitted concentration of half-maximal effect
Method in brief: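 Purified NS2B-NS3 protease with the NS2B hydrophilic domain joined by a flexible linker (25 nM) in 10 mM Tris-HCl pH 8.0, 0.01% Tween 20, preincubated 15 min at RT with compound; Rhodamine110 peptide substrate 1.5 µM; fluorescence change over 15 min; 4-parameter Hill fit.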

[11] = HepG2 cells viability qHTS for Zika virus inhibitors (AID 1347168)
Method in brief: as §1

[12] = Confirmatory screen GU Rhodamine qHTS for Zika virus inhibitors qHTS (AID 1347157); settings: purified enzyme assay, Rhodamine110 substrate fluorescence, 15 min
Method in brief: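 Compounds, tested up to 114 microM, were incubated for 15 minutes with 25 nM unlinked NS2B-NS3 protease at pH 8.0. Cleavage of 1.5 microM Rhodamine110 substrate was then followed by fluorescence for 15 minutes.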

[13] = system: Zika virus NS2B-NS3 protease (linked); test: 384 well plate NINDS AMC confirmatory qHTS for Zika virus inhibitors (AID 1347163); settings: Recombinant NS2B-NS3 protease, Ac-VKTGKR-AMC fluorescence; note: potency is the fitted concentration of half-maximal effect; nearly all actives have a fitted effect of over 50% in size
Method in brief: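 Fluorescence at 355/460 nm was read after 25 minutes of cleavage of 30 microM Ac-VKTGKR-AMC at room temperature, in the dark. Before substrate addition, compounds (up to 1 mM final) sat ~15 minutes with 5, 30 or 60 nM linked protease. Signals were normalized to no-enzyme and no-inhibitor wells.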

[14] = system: Zika virus NS2B-NS3 protease (linked construct); test: 384 well plate NINDS Rhodamine confirmatory qHTS for Zika virus inhibitors (AID 1347164);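 note: fluorescence from protease cleavage of Ac-LKRR-rhodamine 110 substrate; nearly all actives have a fitted effect of over 65% in size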; note: potency is the fitted concentration of half-maximal effect
Method in brief: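 Linked NS2B-NS3 protease (final 5, 30 or 60 nM) preincubated ~15 minutes with compounds, then 10 microM Ac-LKRR-Rhodamine 110 added. Fluorescence (485/538 nm) read after 25 minutes at room temperature, normalized to no-enzyme and no-inhibitor controls.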

[15] = OV-KATE Cancer Cell Toxicity qHTS against the NCATS CANVASS Library (AID 1347345)
Method in brief: (§2)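 In this cytotoxicity screen, 1000 cells per well rested 4 hours, then received compound (11 concentrations) for a 72-hour incubation; an ATP-dependent luminescent signal (CellTiter-Glo) was the endpoint.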

[16] = HPAF-II Cancer Cell Toxicity qHTS against the NCATS CANVASS Library (AID 1347346); note: series mostly up to about 38 µM; nearly all actives have a fitted effect of over 55% in size
Method in brief: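 Cytotoxicity read-out was CellTiter-Glo luminescence after 72 h at 37 degrees C exposure of HPAF-II cells (1000/well) to compounds in an 11-point titration.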

[17] = UWB1.289 Cancer Cell Toxicity qHTS against the NCATS CANVASS Library (AID 1347347); note: series mostly up to about 38 µM; nearly all actives have a fitted effect of over 60% in size
Method in brief: as §2

[18] = OV-SAHO Cancer Cell Toxicity qHTS against the NCATS CANVASS Library (AID 1347348); note: series mostly up to about 38 µM; nearly all actives have a fitted effect of over 55% in size
Method in brief: as §2

[19] = ZIKV-mCherry secondary qHTS for Zika virus inhibitors (AID 1347158); note: top concentration of the series differs between compounds
Method in brief: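 Percent infection is the share of Hoechst-identified Vero nuclei with mCherry signal above 450 RFU (3 SD over negative controls). Cells were infected with recombinant ZIKV-mCherry at MOI 1 after compound addition and imaged 48–72 h later.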

Measured: Potency

Lysine-specific demethylase 5B (Homo sapiens), sequence (Q9UGL1 whole entry, looked up): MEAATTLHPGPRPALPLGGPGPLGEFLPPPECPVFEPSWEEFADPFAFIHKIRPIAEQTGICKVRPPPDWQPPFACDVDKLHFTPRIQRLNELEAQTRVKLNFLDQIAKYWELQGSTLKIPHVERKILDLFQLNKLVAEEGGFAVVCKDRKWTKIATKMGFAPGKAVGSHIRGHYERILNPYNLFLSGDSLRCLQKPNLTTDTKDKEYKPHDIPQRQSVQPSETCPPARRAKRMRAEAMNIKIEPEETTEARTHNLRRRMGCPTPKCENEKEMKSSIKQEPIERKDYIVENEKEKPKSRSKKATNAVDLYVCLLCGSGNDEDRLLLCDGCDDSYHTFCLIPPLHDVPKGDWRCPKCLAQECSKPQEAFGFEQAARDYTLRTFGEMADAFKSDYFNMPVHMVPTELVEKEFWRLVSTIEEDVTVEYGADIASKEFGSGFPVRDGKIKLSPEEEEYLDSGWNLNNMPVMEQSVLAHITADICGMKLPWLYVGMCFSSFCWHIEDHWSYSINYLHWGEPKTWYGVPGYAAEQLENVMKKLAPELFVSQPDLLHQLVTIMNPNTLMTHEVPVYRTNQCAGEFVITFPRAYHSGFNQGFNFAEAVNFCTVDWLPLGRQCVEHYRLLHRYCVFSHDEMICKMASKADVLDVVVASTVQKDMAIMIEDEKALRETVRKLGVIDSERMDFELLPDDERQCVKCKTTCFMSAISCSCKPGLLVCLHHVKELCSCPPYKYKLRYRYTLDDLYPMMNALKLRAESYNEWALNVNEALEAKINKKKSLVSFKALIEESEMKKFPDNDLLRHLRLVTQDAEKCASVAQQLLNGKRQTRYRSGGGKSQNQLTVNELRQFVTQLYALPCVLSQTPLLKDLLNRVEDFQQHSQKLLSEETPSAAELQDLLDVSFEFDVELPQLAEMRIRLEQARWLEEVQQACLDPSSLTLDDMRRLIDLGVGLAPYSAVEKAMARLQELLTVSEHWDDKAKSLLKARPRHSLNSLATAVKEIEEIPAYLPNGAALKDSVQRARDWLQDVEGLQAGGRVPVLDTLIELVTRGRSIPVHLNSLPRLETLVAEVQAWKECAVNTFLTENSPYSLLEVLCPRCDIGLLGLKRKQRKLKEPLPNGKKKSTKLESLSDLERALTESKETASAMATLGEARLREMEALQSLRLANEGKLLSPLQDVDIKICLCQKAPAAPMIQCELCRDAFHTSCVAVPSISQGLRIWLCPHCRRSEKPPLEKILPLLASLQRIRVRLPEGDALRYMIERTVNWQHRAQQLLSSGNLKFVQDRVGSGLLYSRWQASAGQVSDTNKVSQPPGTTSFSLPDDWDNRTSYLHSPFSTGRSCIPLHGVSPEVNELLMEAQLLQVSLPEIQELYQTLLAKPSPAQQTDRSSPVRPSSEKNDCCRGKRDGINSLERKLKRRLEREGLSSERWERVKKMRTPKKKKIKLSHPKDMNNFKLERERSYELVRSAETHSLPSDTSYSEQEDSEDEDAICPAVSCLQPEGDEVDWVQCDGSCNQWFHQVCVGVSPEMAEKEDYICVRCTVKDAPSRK
Furin (Homo sapiens), sequence (P09958 whole entry, looked up): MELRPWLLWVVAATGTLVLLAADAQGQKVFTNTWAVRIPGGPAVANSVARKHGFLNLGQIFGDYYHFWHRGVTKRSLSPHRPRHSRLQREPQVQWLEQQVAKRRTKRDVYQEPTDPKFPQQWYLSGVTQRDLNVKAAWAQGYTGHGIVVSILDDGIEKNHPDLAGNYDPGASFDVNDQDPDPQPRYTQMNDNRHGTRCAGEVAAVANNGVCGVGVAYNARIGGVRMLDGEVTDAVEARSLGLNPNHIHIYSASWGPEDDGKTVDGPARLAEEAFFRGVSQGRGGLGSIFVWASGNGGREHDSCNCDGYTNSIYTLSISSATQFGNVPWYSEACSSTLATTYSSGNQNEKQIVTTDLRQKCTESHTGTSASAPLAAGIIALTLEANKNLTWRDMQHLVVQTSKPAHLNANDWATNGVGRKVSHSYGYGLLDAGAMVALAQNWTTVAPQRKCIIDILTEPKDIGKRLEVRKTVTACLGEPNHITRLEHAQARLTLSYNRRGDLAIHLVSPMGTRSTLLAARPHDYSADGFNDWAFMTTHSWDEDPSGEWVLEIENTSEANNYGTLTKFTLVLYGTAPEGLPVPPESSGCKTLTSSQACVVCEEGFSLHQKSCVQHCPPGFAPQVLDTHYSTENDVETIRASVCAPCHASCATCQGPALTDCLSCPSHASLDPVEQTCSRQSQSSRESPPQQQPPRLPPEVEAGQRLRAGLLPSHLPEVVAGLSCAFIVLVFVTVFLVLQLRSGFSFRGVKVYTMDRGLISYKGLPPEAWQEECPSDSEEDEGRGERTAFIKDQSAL

O=c1[nH]c2ccccc2n1C1CCN(CCCC(c2ccc(F)cc2)c2ccc(F)cc2)CC1
inactive: [1] | [2] | [3] | [4] | [5]

CCC1(C2=NCCN2)Cc2ccccc2O1 (centres undefined)
inactive: [1] | [2] | [5]

c1ccc2c(c1)OCC(C1=NCCN1)O2 (centres undefined)
inactive: [1] | [5]

CC(=O)[C@H]1CC[C@H]2[C@@H]3CC[C@H]4C[C@](C)(O)CC[C@]4(C)[C@H]3CC[C@]12C
inactive: [1] | [2] | [5]

c1ccc(C2CC2)c(OCC2=NCCN2)c1
inactive: [1] | [5]

C[C@H]1O[C@@H](O[C@H]2[C@@H](O)C[C@H](O[C@H]3[C@@H](O)C[C@H](O[C@H]4CC[C@@]5(C)[C@H](CC[C@@H]6[C@@H]5CC[C@]5(C)[C@@H](C7=CC(=O)OC7)CC[C@]65O)C4)O[C@@H]3C)O[C@@H]2C)C[C@H](O)[C@@H]1O
active: [7] 107 nM
inactive: Furin (Homo sapiens) | [1] | [2] | [3] | [4] | [6]

O=c1[nH]c2ccccc2n1CCCN1CCC(n2c(=O)[nH]c3cc(Cl)ccc32)CC1
inactive: [1] | [5]

CC(O)(CS(=O)(=O)c1ccc(F)cc1)C(=O)Nc1ccc(C#N)c(C(F)(F)F)c1 (centres undefined)
inactive: [1] | [3] | [4] | [5]

CNCC(O)c1ccc(O)cc1 (centres undefined)
inactive: [1] | [5]

CN1C[C@H](CNC(=O)OCc2ccccc2)C[C@@H]2c3cccc4c3c(cn4C)C[C@H]21
inactive: [8] | [9] | [2] | [10] | [6] | [11] | [7]
active: [1] 23.8 µM

C[C@@H]1O[C@@H](O[C@H]2C[C@@H](O)[C@]3(CO)[C@H]4[C@H](O)C[C@]5(C)[C@@H](C6=CC(=O)OC6)CC[C@]5(O)[C@@H]4CC[C@]3(O)C2)[C@H](O)[C@H](O)[C@H]1O
inactive: Furin (Homo sapiens) | [1] | [2] | [3] | [4] | [5] | [6] | [11]
active: [7] 117 nM and 58.7 nM

Cc1cccc(C)c1NC1=NCCCS1
inactive: [1] | [5]

NN=C(N)N
inactive: [1] | [2] | [5]

COC[C@H]1OC(=O)c2coc3c2[C@@]1(C)C1=C(C3=O)C2CCC(=O)[C@@]2(C)C[C@H]1OC(C)=O (some centres undefined)
inactive: [1] | [2] | [3] | [4] | [5]

CCCN1CCC[C@@H]2Cc3[nH]ncc3C[C@H]21
inactive: [1] | [2] | [5]

NCC(CC(=O)O)c1ccc(Cl)cc1 (centres undefined)
inactive: [1] | [5]

Cc1cc(SCc2sc(-c3ccc(C(F)(F)F)c(F)c3)nc2C)ccc1OCC(=O)O
inactive: [6] | [11]
active: [8] 17.1 µM and 12.4 µM | [9] 19.2 µM and 17.1 µM | [12] 2.21 µM | [3] 2.82 µM | [4] 1.78 µM | [10] 1.75 µM and 1.96 µM and 1.97 µM | [13] 39.8 µM | [14] 35.5 µM | [7] 23400 nM

COc1ccccc1N1CCNCC1
inactive: [1] | [2] | [5]

Cc1ncc(CNC(=O)N(CCCl)N=O)c(N)n1
inactive: [1] | [2] | [5]

CC[C@@H](CO)NC(=O)[C@@H]1C=C2c3cccc4[nH]cc(c34)C[C@H]2N(C)C1
active: [1] 23.8 µM

CC(=O)[C@H]1CC[C@H]2[C@@H]3CC[C@H]4C[C@H](O)CC[C@]4(C)[C@H]3C(=O)C[C@]12C
inactive: [1] | [2] | [5]

COc1ccc(C(CN(C)C)C2(O)CCCCC2)cc1 (centres undefined)
inactive: [1] | [2] | [5]

CN1CCN(C(=O)O[C@H]2c3nccnc3C(=O)N2c2ccc(Cl)cn2)CC1
inactive: [2]

Cc1ccc(-c2nc3ccc(C)cn3c2CC(=O)N(C)C)cc1
inactive: [10] | [6] | [11] | [7]
active: Furin (Homo sapiens) 8.55 µM | [8] 27.1 µM

NCC(O)c1ccc(O)cc1 (centres undefined)
inactive: [1] | [2] | [4] | [5] | [15] | [16] | [17] | [18]

O=C(O)C(=O)c1cn(Cc2ccccc2)c2ccc(-c3ccc(OC(F)(F)F)cc3)cc12
active: [8] 7.84 µM | [9] 9.61 µM | [2] 6.07 µM | [12] 1.24 µM and 1.56 µM | [3] 1.58 µM | [4] 2.51 µM | [10] 1.24 µM and 1.75 µM | [13] 11.2 µM | [14] 12.6 µM and 3.16 µM
inactive: [19] | [6] | [11]

N[C@@H](Cc1ccc(Oc2cc(I)c(O)c(I)c2)c(I)c1)C(=O)O
inactive: [14] | [6] | [11] | [7]
active: Furin (Homo sapiens) 30.4 µM | [12] 6.31 µM | [10] 11.2 µM and 4.94 µM | [13] 50.1 µM

O=c1oc2ccccc2c(O)c1C(CC(O)c1ccc(-c2ccc(Br)cc2)cc1)c1ccccc1 (centres undefined)
active: Furin (Homo sapiens) 26.4 µM | [2] 14.1 µM | [12] 7.94 µM | [10] 3.16 µM | [13] 31.6 µM | [14] 6.31 µM

CCN(C(C)=O)c1cccc(-c2ccnc3c(C#N)cnn23)c1
active: Furin (Homo sapiens) 24.1 µM | [8] 27.1 µM
inactive: [10] | [6] | [11] | [7]

Nc1ccncc1
inactive: [1] | [5]

O=C1NCN(c2ccccc2)C12CCN(CC1COc3ccccc3O1)CC2 (centres undefined)
inactive: [1] | [2] | [5]

CC(CCc1ccccc1)NC(C)C(O)c1ccc(O)cc1 (centres undefined)
inactive: [1] | [5]

Fc1ccc(C(OCCN2CCN(CCCc3ccccc3)CC2)c2ccc(F)cc2)cc1
inactive: [1] | [2] | [5]

Cc1cccc(C)c1NC(=O)CN1CCCC1=O
inactive: [1] | [2] | [5]

CC(C)=CCOc1c2occc2cc2ccc(=O)oc12
inactive: [1] | [2] | [5]

NCC1(CC(=O)O)CCCCC1
inactive: [1] | [5]

Cc1ccc(S(=O)(=O)N[C@@H](CCCCN)C(=O)CCl)cc1
inactive: [1]

CNC(=O)c1ccc(N2C(=S)N(c3ccc(C#N)c(C(F)(F)F)c3)C(=O)C23CCC3)cc1F
inactive: [3] | [4]

CNC(=O)N1N=C(c2ccc(N)cc2)c2cc3c(cc2CC1C)OCO3 (centres undefined)
inactive: [3] | [4]

CN(C)[C@@H]1C(=O)C(C(N)=O)=C(O)[C@@]2(O)C(=O)C3=C(O)c4c(O)cccc4[C@@](C)(O)[C@H]3C[C@@H]12
active: [13] 224 µM
inactive: [10] | [14]

Source: PubChem BioAssay (NCATS)
